Test results: PubChem BioAssay AID590 (National Center for Advancing Translational Sciences (NCATS), 2007)
The campaign covered roughly 59,000 compounds. About 6,500 (11%) were called active. Not shown: some 15% with an inconclusive outcome. The sample holds actives, similar compounds and a random draw of the others, so the mix is not that of the screen. No stated cut-off is given here; in the data, active means max dye-equivalent concentration above about 10 nM; inconclusive means mostly about 1.1 nM to 9.6 nM; inactive means weaker than that.

Test: qHTS Assay for Spectroscopic Profiling in A350 Spectral Region
Conditions: Compound autofluorescence, 340/450 nm, Alexa 350 dye-equivalents; active compounds read high

Compound | max dye-equivalent concentration
Fc1ccc(-c2nnc3sc(-c4ccc5c(c4)OCO5)nn23)cc1 | 36 nM (active)
O=C(c1ccccc1-c1ccccc1)N1CCOCC1 | inactive
O=C(O)c1cscn1 | inactive
CCCC(=O)Nc1ccc(C(=O)NCCCn2ccnc2)cc1 | inactive
CCC(c1nnnn1C1CCCC1)N1CCN(C(=O)c2ccco2)CC1 (stereo not given) | inactive
COc1ccc(-c2nc3cnc(Oc4ccccc4)nc3n(Cc3cccs3)c2=O)cc1 | 12 nM (active)
N#Cc1ccc(CN2CCCC3(CCN(C(=O)c4ccco4)CC3)C2)cc1 | inactive
C=CCn1c(COc2cccc3cccnc23)nnc1SCC(=O)OC | inactive
CCC1SC2=NCCN2C1(O)c1ccc(Cl)cc1 (stereo not given) | inactive
CCOCC(=O)Nc1sc2c(c1C(=O)OCC)CCCC2 | inactive
CN(C)CCCn1c2ccccc2c2cnccc21 | inactive
O=C1c2ccccc2C(O)N1Cc1ccccc1 (stereo not given) | 26 nM (active)
C[C@@H]1C[C@H]2[C@@H]3C[C@H](F)C4=CC(=O)C=C[C@@]4(C)[C@]3(F)[C@H](O)C[C@]2(C)[C@@]1(O)C(=O)CO | inactive
CCOC(=O)c1cc2n(c1C)-c1ccccc1C2=O | inactive
COCCn1c(=O)c(-c2cccs2)nc2cnc(N3CCN(C)CC3)nc21 | 17 nM (active)
C[N+]1(CCN=C=NC2CCCCC2)CCOCC1 | inactive
CS(=O)(=O)N(CC(=O)N1CCN(c2cccc(Cl)c2)CC1)c1ccccc1 | inactive
COc1ccc(Cl)cc1S(=O)(=O)Nc1cccc(C(=O)O)c1 | inactive
Cc1cccc(-n2nc3c(c2NC(=O)c2ccc(Br)o2)CSC3)c1C | inactive
COc1c(F)c(F)c(-c2csc(N)n2)c(F)c1F | 15 nM (active)
CCON=C1C(C)(C)C(C)(C)C(C)(C)C1(C)C | inactive
Cc1noc(C)c1CSc1nc2cc(S(=O)(=O)N3CCOCC3)ccc2o1 | inactive

Compound | max dye-equivalent concentration
O=C(c1cccs1)N1CCC(c2nc3ccccc3s2)CC1 | inactive
NC1(C(=O)OCc2ccccc2)CCCC1 | inactive
CC(=O)N1CCN(c2ccc(NCc3ccc(C(C)C)cc3)cc2)CC1 | inactive
Cn1c(=O)c2[nH]c(NCC3CCCO3)nc2n(-c2ccccc2)c1=O (stereo not given) | 11 nM (active)
O=C1CC2(CCCCC2)Oc2ccc(OCC(=O)N3CCOCC3)cc21 | 1100 nM (active)
CCCN1C2=C(C(=O)CCC2)C(c2ccc(O)c(Br)c2)C2=C1CCCC2=O | 81 nM (active)
COC(=O)[C@H](Cc1ccccc1)NC(=O)N1CC(C)OC(C)C1 (stereo not given in full) | inactive
COc1ccc(OCc2ccc(-c3nc4ccccc4c(=O)n3N)o2)cc1 | inactive
Cc1cc(C)nc(-n2nc(C)cc2NC(=O)c2ccc(Br)o2)n1 | inactive
CCOc1cccc(NC(=O)C2CCCN(S(=O)(=O)c3ccc(OC)cc3)C2)c1 (stereo not given) | inactive
COc1ccc(Oc2ncc3nc(-c4ccc(F)cc4)c(=O)n(C)c3n2)cc1 | inactive
CCN(CC)P(=O)(/C(Cl)=C\Nc1c(C)n(C)n(-c2ccccc2)c1=O)N(CC)CC | inactive
Cc1nnc(C)n1/N=C/c1ccc(C(C)C)cc1 | inactive
CCc1nc(C)cn1S(=O)(=O)c1cc(OC)c(C)cc1C | inactive
CC1(C)S[C@@H]2[C@@H](NC(=O)[C@@H](N)c3ccccc3)C(=O)N2[C@H]1C(=O)O | 44 nM (active)
COc1ccccc1-c1cc(NCc2cccs2)ncn1 | inactive
CCOC(=O)c1cc(NC(=O)c2cccnc2)cc(C(=O)OCC)c1 | inactive
COc1ccccc1N1CCN(C(=O)Cn2nnc(-c3cccs3)n2)CC1 | inactive
NC(=O)COc1ccc2c3c(c(=O)oc2c1)CCCCC3 | 29 nM (active)
CCCN1CC=C2C(C#N)=C(N)C(C#N)(C#N)C(c3cc(OC)ccc3OC)C2C1 (stereo not given) | 110 nM (active)
O=C1Nc2ccccc2C12Nc1ccccc1S2 (stereo not given) | inactive
CCCCSc1nnc(-c2ccc(NC(=O)CC)cc2)n1C | inactive

Compound | max dye-equivalent concentration
Cc1noc(C)c1-c1nccc(N2CCOCC2)n1 | inactive
COc1ccc(NC(=O)N2CC3(CCN(C(C)=O)CC3)C2)cc1 | inactive
C=CCn1c(COc2ccccc2C)nnc1SCC(=O)O | inactive
CC(C)C(=O)N1CCN(c2nc(-c3ccccc3)c3c(c2C#N)CC(C)(C)OC3)CC1 | 200 nM (active)
Cc1ccc(-n2ncc3c2ncn2nc(-c4ccco4)nc32)c(C)c1 | inactive
COCCN1Cc2cccc(C(=O)Nc3ccccc3OC)c2C1=O | inactive
Cc1ccc2c(NC(=O)C3CC3)cccc2n1 | inactive
Cc1ccc(CN2C(=O)CCC2C(=O)NCCCN2CCCCC2C)cc1 (stereo not given) | inactive
O=C(Cn1nnc2ccccc2c1=O)Nc1cc(C(F)(F)F)ccc1N1CCOCC1 | inactive
CCC(C(=O)NC1CCCC1)N(C(=O)c1snc(C(N)=O)c1N)c1ccc2c(c1)OCCO2 (stereo not given) | inactive
Cc1ccc(OCc2nc(C#N)c(N3CCCC3)o2)cc1 | inactive
COc1ccccc1Cc1nc(-c2ccc(C)cc2)no1 | 17 nM (active)
COCC(C)NC(=O)c1ccc(Cl)c(Cl)c1 (stereo not given) | inactive
Cc1ccc(S(=O)(=O)N2CCOCC2)cc1C(=O)NCc1ccc(F)cc1 | inactive
NS(=O)(=O)c1cc2c(cc1Cl)NC(C(Cl)Cl)NS2(=O)=O (stereo not given) | 7200 nM (active)
O=C(Cn1c(-c2ccc(Cl)cc2)noc1=O)N1CCN(c2ccccc2F)CC1 | inactive
COCCNc1ccnc(-c2cccc(NS(C)(=O)=O)c2)n1 | inactive
N#Cc1ccc(CSc2nnc(-c3ccccn3)n2-c2ccc(Cl)cc2)cc1 | inactive
Cc1cc(=O)n2c3c(cccc13)CCC2 | inactive
O=C(CN(CC1CCCO1)C(=O)CNS(=O)(=O)c1ccccc1)NCc1ccccc1 (stereo not given) | inactive
COc1ccc(OC)c([C@H](O)CNC(=O)CN)c1 | inactive
Cc1nc2c(c(=O)n1Cc1ccco1)c1nc3ccccc3nc1n2Cc1ccccc1 | 110 nM (active)

Compound | max dye-equivalent concentration
O=C(c1cnccn1)N1CCC[C@@]2(CCN(Cc3ccncc3)C2)C1 | inactive
Cc1ccc2nc(NCCCNC(=O)c3cnccn3)c(C#N)cc2c1 | 220 nM (active)
CC(=C1C(=O)c2ccccc2C1=O)N1CCN(c2ccccn2)CC1 | inactive
COc1ccc(C)cc1-n1nnnc1SCC(=O)c1cc(C)n(Cc2ccco2)c1C | inactive
CN(Cc1ccccc1)Cc1ccccc1F | inactive
O=C(Nc1cccc(OCC(=O)N2CCOCC2)c1)C1CCCCC1 | inactive
COc1ccc(Cn2c(=O)sc3ccccc32)cc1OC | inactive
COc1ccc(N2CCN(C(c3cc4ccc(C)cc4[nH]c3=O)c3nnnn3C3CCCC3)CC2)cc1 (stereo not given) | inactive
Cc1ccnc(N2CCCC(C(=O)Nc3cc(F)ccc3C)C2)n1 (stereo not given) | inactive
CCCCCN(C(=O)NC(=O)Nc1ccccc1OC)S(C)(=O)=O | inactive
CCCCCNC(=O)Cc1ccc(OC)cc1 | inactive
COc1ccccc1Nc1ncnc2c1oc1ccccc12 | 84 nM (active)
Cc1cc(NC(=O)c2cc(-c3cccs3)on2)nn1Cc1ccc(Cl)cc1 | inactive
COc1cc(C2C(C#N)=C(N)Oc3n[nH]c(-c4ccccn4)c32)cc(OC)c1OC (stereo not given) | inactive
Cc1cc2c(cc1C)NC1=C(N2)O[C@H](c2c[nH]c3ccc(COc4ccccc4)cc23)C1=O | inactive
CCn1c(=N)c(C(=O)NCCCOC)cc2c(=O)n3cccc(C)c3nc21 | 20000 nM (active)
N#CC1=C(N)Oc2n[nH]c(CSc3ccccc3)c2C12C(=O)Nc1ccccc12 (stereo not given) | inactive
CCOc1ccccc1NC(=O)CCc1ccc(C)o1 | inactive
O=C1CCCC2=C1C(c1cccs1)n1nc(SCc3ccccc3)nc1N2 (stereo not given) | 110 nM (active)
O=S(=O)(NCCOc1cccc2cccnc12)c1ccc(F)cc1 | inactive
CC(=O)Nc1cccc(NC(=O)c2c(-c3ccccc3)noc2C)c1 | inactive
CCN(CC)P(=O)(C(NC(=O)OC)C(F)(F)C(F)(F)C(F)(F)C(F)F)N(CC)CC (stereo not given) | inactive

Compound | max dye-equivalent concentration
Cc1ccccc1NC(=O)c1ccccc1 | inactive
CCOC(=O)c1c(NC(=O)CSc2nnc(Cc3csc(N)n3)n2C)sc(C)c1C | inactive
CC(NC(=O)c1cc(-c2ccccc2)on1)c1ccccc1 (stereo not given) | inactive
CCCCOc1ccccc1/C=c1/sc2nc(-c3oc4ccccc4c3C)nn2c1=O | inactive
O=C(O)C1CCN(c2ncnc3ccc(-c4ccccc4C(F)(F)F)cc23)CC1 | inactive
CCc1ccccc1NC(=O)CSc1nnc([C@@H](NC(=O)OC(C)(C)C)C(C)C)o1 | inactive
CN(CCc1ccccn1)S(=O)(=O)c1ccc2c3c(cccc13)C(=O)N2 | 790 nM (active)
CCC(C)n1[nH]c(=O)cc1N (stereo not given) | inactive
Cc1cc(NC(=O)COn2nnc3ccccc32)no1 | inactive
CCC(CC)C(=O)Nc1cc(C(=O)OC)cc(C(=O)OC)c1 | inactive
Cc1cc(NC(=O)c2cnn3cccnc23)n(-c2ccccc2)n1 | inactive
CCN(CC)S(=O)(=O)c1cccc(C(=O)Nc2cc(C)nn2-c2nc(C)cc(C)n2)c1 | inactive
O=S(=O)(O)c1nc2ccccc2n1Cc1ccc(Cl)cc1Cl | inactive
CCOP1(=O)C=C(C(C)(C)C)OC1c1ccc(F)cc1 (stereo not given) | inactive
Cc1cccc(OCc2nnc(SCn3nnc4ccccc4c3=O)o2)c1 | inactive
O=C(OCc1nnc(-c2ccccc2)o1)c1ccc2c(c1)C(=O)N(CCc1ccccc1)C2=O | inactive
COc1c(C(=O)N2CCCC2)ccc2ccccc12 | inactive
O=C(O)[C@@H]1[C@@H](C(=O)O)[C@]23C[C@@]2(C(=O)O)[C@]2(C(=O)O)CCC3=C3CCCC312 | inactive
O=C1c2ccccc2C(=O)N1CCc1nn[nH]n1 | inactive
CC1(C)C2CCC1(C)C(OC(=O)CCn1ccnc1)C2 (stereo not given) | inactive
O=C(NCCc1ccc2c(c1)OCCO2)c1cc2ccccc2o1 | inactive
O=C(NC1CCCCC1)C1c2ccccc2C(=O)N1Cc1ccco1 (stereo not given) | inactive
